Test results from PubChem BioAssay AID1224860 (National Center for Advancing Translational Sciences (NCATS), 2016).
Inconclusive results are not listed. A call without a number means that no potency is given here. Active and inactive are the calls of the source. The call rests on the fitted dose curve; in most records, active means well fitted cell-killing curve with a large enough effect; inconclusive means small, poorly fitted or top-dose-only effect; inactive means flat fitted curve, though single readings scatter.

Test: Compound cytotoxicity measured by an ATP content assay as a counter-screen for lead compounds in human iPSC derived neural progenitor cells (hNPCs)
Details: human iPSC-derived NPC viability, ATP luminescence; series mostly up to 46.1 µM
How it was run: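 hNPCs (human iPSC-derived) seeded 16–20 h, then exposed to compound for 6, 24 or 72 h at 37 C. ATP-content luminescence read after 10 min at room temperature; cytotoxicity expressed as percent inhibition of viability.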

Structure (SMILES)	Potency
CC(=O)OC(C)OC(=O)C(C)c1ccc(-c2ccccc2)c(F)c1 (stereo unspecified)	inactive
COc1ccc(CC2=NN3C([C@@H](CCc4ccccc4)[C@@H](C)O)=NC(C)C3C(=O)N2)cc1OC (stereo partly specified)	inactive
O[C@@H](COc1cccc2ncccc12)CN1CCN(C2c3ccccc3[C@@H]3[C@H](c4ccccc42)C3(F)F)CC1 (stereo partly specified)	inactive
CCC(C)SSc1ncc[nH]1 (stereo unspecified)	19.5 µM (active)
CC1=C(CO)C(=O)O[C@@H]([C@@H](C)[C@H]2CC[C@H]3[C@@H]4C[C@H]5O[C@]56[C@@H](O)C=CC(=O)[C@]6(C)[C@@H]4CC[C@]23C)C1	inactive
Nc1ccc(O)c(C(=O)O)c1	inactive
CCCCCCOc1ccccc1C(N)=O	inactive
O=C(O)CCC(=O)c1ccc(-c2ccccc2)cc1	inactive
CNC1[C@H](O)C(O[C@@H]2C(O)C(O[C@H]3O[C@H]([C@@H](C)NC)CC[C@H]3N)[C@@H](N)C[C@H]2N)OC[C@]1(C)O (stereo partly specified)	inactive
O=C(OCc1ccccc1)c1ccc(O)cc1	inactive
Cc1nc(N)sc1-c1ccnc(Nc2ccc(N3CCOCC3)cc2)n1	inactive
O=C1c2ccccc2C(=O)c2c1ccc(O)c2O	inactive
Cc1c(C(=O)O)c(O)cc2c1C(=O)c1c(O)c([C@@H]3O[C@H](CO)[C@@H](O)[C@H](O)[C@H]3O)c(O)c(O)c1C2=O	inactive
O=C1C(Cl)=C(NCCN2CCOCC2)C(=O)c2ncccc21	1.73 µM (active)
O=C1NC(=O)C(=Cc2ccc(-c3ccc(F)cc3)o2)S1	inactive
CC(C)OC(=O)CCCC=CC[C@@H]1[C@H](C=C[C@@H](O)COc2cccc(C(F)(F)F)c2)[C@H](O)C[C@@H]1O	inactive

Structure (SMILES)	Potency
Nc1cc(C(F)(F)F)ccc1S	19.5 µM (active)
CCCCCCCCCCCC(=O)[O][Sn]([CH2]CCC)([CH2]CCC)[O]C(=O)CCCCCCCCCCC	inactive
CS(=O)(=O)c1ccc(-c2cn3ccccc3n2)cc1	7.74 µM (active)
N#C/C(=C\c1ccc(O)c(O)c1)C(=O)Nc1ccccc1	inactive
CCC(C(=O)O)c1ccc(N2Cc3ccccc3C2=O)cc1 (stereo unspecified)	inactive
COc1ccc(-c2cc(=S)ss2)cc1	inactive
O=C1C[C@@H](c2ccc(O)cc2)Oc2cc(O)cc(O)c21	inactive
O=C(Nc1ncc([N+](=O)[O-])s1)c1cccs1	inactive
CN1CC(=O)N2C(Cc3c([nH]c4ccccc34)[C@H]2c2ccc3c(c2)OCO3)C1=O (stereo partly specified)	inactive
O=C1c2ccccc2-[n+]2ccc3c([nH]c4ccccc43)c21	2.18 µM (active)
COCCn1c2c([n+](Cc3cnccn3)c1C)C(=O)c1ccccc1C2=O	0.69 µM (active)
CC(=C(CCOC(=O)C(C)C)SSC(CCOC(=O)C(C)C)=C(C)N(C=O)Cc1cnc(C)nc1N)N(C=O)Cc1cnc(C)nc1N	inactive
O=S(=O)(O)c1ccc2nc(-c3ccccc3)[nH]c2c1	inactive
CO[C@H]1C(=O)[C@]2(C)[C@@H](OC)C[C@H]3OC[C@@]3(OC(C)=O)[C@H]2[C@H](OC(=O)c2ccccc2)[C@]2(O)C[C@H](OC(=O)[C@H](O)[C@@H](NC(=O)OC(C)(C)C)c3ccccc3)C(C)=C1C2(C)C	inactive
CC(C(=O)O)c1ccc(-c2ccccc2)c(F)c1 (stereo unspecified)	inactive
